VDR inhibitor: Inhibitors of the vitamin D receptor (VDR): qHTS | Vitamin D3 receptor (Homo sapiens), P11473 | VDR-SRC2-3 peptide fluorescence polarization, 2 h | Potency, µM, inactives show max response, negative = inhibition, most hits filed as inhibitors | 0.93% of 400,000 active | AID 504847, 2011; note: potency is the fitted concentration of half-maximal effect
Target sequence (P11473 whole entry, looked up): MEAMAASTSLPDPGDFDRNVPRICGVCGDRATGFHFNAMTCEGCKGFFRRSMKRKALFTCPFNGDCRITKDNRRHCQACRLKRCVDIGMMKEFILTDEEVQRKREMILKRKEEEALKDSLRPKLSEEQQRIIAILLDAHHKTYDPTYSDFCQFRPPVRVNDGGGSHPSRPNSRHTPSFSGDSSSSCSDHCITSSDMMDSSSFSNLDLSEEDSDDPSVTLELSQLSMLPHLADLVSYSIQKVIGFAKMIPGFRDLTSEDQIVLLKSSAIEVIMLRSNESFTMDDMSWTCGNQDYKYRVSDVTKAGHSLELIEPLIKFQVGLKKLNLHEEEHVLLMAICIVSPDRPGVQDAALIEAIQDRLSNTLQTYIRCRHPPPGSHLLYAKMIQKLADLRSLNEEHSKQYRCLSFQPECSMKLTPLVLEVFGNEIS
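Measured by FP: displacement of SRC2-3 coactivator peptide from VDR by library compounds, following a two-hour ambient incubation.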
G9a block: qHTS Assay for Inhibitors of Histone Lysine Methyltransferase G9a. 8.8% of 350,000 active. Potency, µM (highest dose often 102 µM), inactives show top-dose activity, negative = inhibition, usual class: inhibitors. G9a H3K9 monomethylation, AlphaScreen, 2 h. Histone-lysine N-methyltransferase EHMT2 (Homo sapiens), Q96KQ7; note: potency is the fitted concentration of half-maximal effect; nearly all actives have a fitted effect of over 75% in size
Target sequence (Q96KQ7 913-1193 limits assumed): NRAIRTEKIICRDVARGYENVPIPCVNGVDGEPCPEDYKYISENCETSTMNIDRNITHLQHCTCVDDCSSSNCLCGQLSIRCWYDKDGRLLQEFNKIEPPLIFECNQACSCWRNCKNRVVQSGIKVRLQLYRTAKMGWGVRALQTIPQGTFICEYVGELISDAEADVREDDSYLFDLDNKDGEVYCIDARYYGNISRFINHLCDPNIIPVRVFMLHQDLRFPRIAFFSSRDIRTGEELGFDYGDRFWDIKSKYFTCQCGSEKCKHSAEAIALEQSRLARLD
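G9a (20 nM) preincubated 15 min RT with compounds, then 500 nM biotinylated H3K9 peptide and 20 uM SAM added; 2 h RT reaction. Monomethyl-H3K9 product detected by AlphaScreen with anti-H3K9me1 antibody, streptavidin donor and anti-rabbit IgG acceptor beads.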
CCT chaperon mod: High-Throughput Screening for Modulators of Cytosolic Chaperonin Activity | AID 651819, 2012 | purified chaperonin ATPase assay, HTRF ADP detection, 30 min | activity change, % (no concentration beside the values), hits read low | 0.3% of 360,000 active; in the data active = activity change below about -30%
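We incubate TRiC, 40 or 20 nM final, with library compounds at 76 uM and 10 uM ATP for 30 min at 37 °C. ADP formed is detected with Transcreener HTRF reagents after 30 min at room temperature.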
PLK1 PBD block: qHTS for Inhibitors of PLK1-PDB (polo-like kinase 1 - polo-box domain): Primary Screen. Serine/threonine-protein kinase PLK1 (Homo sapiens), P53350. Plk1 PBD binding of FITC phosphopeptide, fluorescence polarization. Potency, µM, inactives show max response, negative = inhibition, actives largely listed as inhibitors. 2.8% of 360,000 active. AID 720504, 2013; note: potency is the fitted concentration of half-maximal effect; series mostly up to about 57 µM; nearly all actives have a fitted effect of over 65% in size
Mm-Cpn inhibitor: Inhibitors of TCP-1 ring complex (TRiC) of Methanococcus maripaludis (MmCpn): qHTS. Chaperonin Mm-Cpn (Methanococcus maripaludis). purified Mm-Cpn ATPase, ADP Transcreener TR-FRET. Potency, µM (top dose mostly 76.9 µM), without a hit: at the top dose activity, negative = inhibition, most hits filed as inhibitors. 0.031% of 330,000 active. AID 504842, 2011; note: potency is the fitted concentration of half-maximal effect; nearly all actives have a fitted effect of over 80% in size
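Quantitative HTS used 25 nM Mm-CPN and 10 uM ATP in magnesium/KCl Tris buffer, pH 7.4, with 1 mM DTT. Hydrolysis ran 30 min at 37°C; ADP was read by HTRF.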
Sfp inh: qHTS Assay for Inhibitors of Bacillus subtilis Sfp phosphopantetheinyl transferase (PPTase); 4'-phosphopantetheinyl transferase ffp (Bacillus subtilis), Q9F4F7; Biochemical Sfp PPTase activity, qHTS; Potency, µM, inactives show largest response in the series, negative = inhibition, actives largely listed as inhibitors; 3.5% of 310,000 active;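 note: the enzyme is Sfp with the accession as filed and its product quenches rhodamine fluorescence; potency is the fitted concentration of half-maximal effect; 0% = enzyme reaction without inhibitor and -100% = no enzyme wells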
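Fluorescence-quenching assay: 15 nM Sfp-PPTase preincubated 15 min at room temperature with compound, then 5 uM rhodamine-CoA and 12.5 uM BHQ-2-labelled YbbR peptide added. Fluorescence (ex 525/em 598 nm) read at start and after 30 min; difference gives rate.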
The depositor's hits bear a star; ? = inconclusive; . = not tested or not shown; [ ] = remark or other dose. An excerpt weighted towards active compounds, which were near 10% of everything screened. Unless noted, calls come from the whole dose curve; as a rule, active = well fitted curve in the direction sought with a large enough effect; inconclusive = small, poorly fitted or top-dose-only effect, or another doubt; inactive = no such curve, though single readings can be large; an effect the other way counts as inactive or inconclusive. Unless noted, % is set by controls: 0 for no effect and ±100 for the full control effect.

SMILES	VDR inhibitor	G9a block	CCT chaperon mod	PLK1 PBD block	Mm-Cpn inhibitor	Sfp inh
CCC(=O)N(C)CCc1cc2c(c(OC)c1/C=N/NC(=O)c1ccc(Br)cc1)OCO2	?	-7.6%[59 µM]	-0.6	23.8µM*	0.1%	1.9%
CC(=O)Nc1nonc1-c1nnc(SCC(=O)Nc2cc(C)cc(C)c2)n1-c1ccccc1	-1.1%	-29.8%[59 µM]	.	.	.	.
CCCCn1c(SCC(=O)OCC)nc2c1c(=O)[nH]c(=O)n2C	-3.2%	10µM*	-14.3	26.7µM*	0.1%	-21.3%
COc1cccc(CNC(=O)c2oc3c(c2C)-c2nn(Cc4cccc(Cl)c4)cc2CC3)c1OC	8.8%	-39.7%[59 µM]	.	.	.	.
COc1ccc(OCCC(=O)OCC(=O)Nc2ccc(S(=O)(=O)N3CCOCC3)cc2)cc1	-12.6%	-4.8%	-5.6	-9.1%	0.2%	14.6%
CC(C)C[C@@H](CC(=O)N[C@@H](CCC(=O)O)CC(=O)O)NC(=O)[C@@H]1CCCC[C@H]1NC(=O)C[C@H](CCCN)NC(=O)C[C@H](Cc1c[nH]c2ccccc12)NC(=O)[C@@H]1CCCC[C@H]1N	6.1%	.	.	.	.	-17.9%
O=C(O)c1cc2n(n1)C(C(F)(F)F)CC(c1ccccc1)N2 (configuration not stated)	4.3%	?	2.3	-4.1%	0.4%	22.8%
CCOC(=O)c1[nH]c2ccccc2c1NC(=O)NC(C)C	7.4%	1.5%[12.7 µM]	-0.8	-5.9%	-1.2%	-17.0%
Cc1[nH]c(=O)cc2ccccc12	-3.9%	25.1µM*	-3.0	0.8%	0.4%	10.2%
CC1=C(C(=O)NCc2ccccn2)C2(CCC(C)CC2)OC1=O (configuration not stated)	8.5%	10µM*	-8.8	-2.2%	-0.2%	-2.9%
CCCNC(=O)c1ccccc1NC(=O)c1nsc2ccccc12	8.2%	-0.9%[59 µM]	.	.	.	.
CN(C)c1ccc(N/C=C/C(=O)C(C)(C)C)cc1	15.8µM*	?	-3.4	-2.9%	22.4µM*	50.1µM*
COc1ccccc1OCCN1C(=O)S/C(=C\c2ccco2)C1=O	-16.4%	?	-0.7	-21.7%	0.2%	-25.2%
CN(C)c1ccc(C(CNS(=O)(=O)c2ccc(F)cc2)N2CCc3ccccc32)cc1 (configuration not stated)	4.5%	14.1µM*	.	.	.	.
COc1ccc(C)cc1NC(=O)C(NC(=O)c1cc(OC)c(OC)c(OC)c1)C(C)C (configuration not stated)	?	1.2%	0.2	29.9µM*	-0.6%	17.6%
COc1cc(-c2noc(CSc3nc(-c4ccccc4)cc(=O)[nH]3)n2)cc(OC)c1OC	8.9%	-16.3%[59 µM]	.	.	.	.
COc1ccc(COCC(O)CN2CCC(CN3C(=O)c4cccc5cccc(c45)C3=O)CC2)cc1OC (configuration not stated)	-14.4%	79.4µM*	-1.1	-6.6%	1.0%	-4.7%
CCOC(=O)c1ccccc1NC(=O)CSc1cc(C)[nH]c(=O)n1	15.1%	-2.6%[59 µM]	.	.	.	.
Cc1cccc(OCCN2C(=O)C(=O)c3cccc(C)c32)c1	?	5.6%[59 µM]	-2.0	-17.9%	0.4%	3.7%
COCCn1c(=S)[nH]c2cc(C(=O)NCc3ccc(F)cc3)ccc2c1=O	.	.	-0.5	-1.5%	.	.
CCOC(=O)N1CCC(NC(=O)c2c(C)nn(-c3cccc(C)c3)c2-n2cccc2)CC1	4.9%	-0.5%[59 µM]	.	.	.	.
CCOC(=O)/C(=C/C=C1\Sc2cc(C)c(C)cc2N1CC)C(C)=O	10.8%	-19.9%	1.1	60.6%	-27.2%	15.8µM*
CCCN1CCN(c2nnc(-n3cccc3C(=O)Nc3ccccc3C(F)(F)F)s2)CC1	-6.6%	-34.2%[59 µM]	.	.	.	.
C=CCNC(=O)CCCOc1cc(C)ccc1C	-24.9%	-27.7%[12.7 µM]	-0.4	26.7µM*	-0.6%	-21.3%
CCCCOc1ccc2ccccc2c1C=O	10.4%	19.3%[12.7 µM]	-1.6	-1.1%	-5.2%	-5.8%
SMILES	VDR inhibitor	G9a block	CCT chaperon mod	PLK1 PBD block	Mm-Cpn inhibitor	Sfp inh
Cc1ccc(S(=O)(=O)N2[C@@H](c3ccc(Br)cc3)C(C(=O)O)=CC[C@H]2c2ccc(Cl)c(Cl)c2)cc1	?	.	0.2	23.8µM*	2.3%	.
CC1(C)OC(=O)C(=NNc2ccccc2[N+](=O)[O-])C(=O)O1	9.2%	?	-1.6	-0.3%	1.2%	2.3%
Cc1ccccc1CNC(=O)c1oc2c(c1C)-c1[nH]ncc1CC2	2.7%	-26.5%[59 µM]	.	.	.	.
O=C(CC1C(=O)NCCN1Cc1ccoc1)NCCCn1ncc2ccccc21 (configuration not stated)	-7.1%	22.4µM*	0.9	-10.9%	-1.1%	-22.9%
CCN(c1ccccc1)c1nc(=O)c2cccnc2s1	2.5%	35.5µM*	0.3	-8.7%	0.7%	-4.4%
CC(OC(=O)c1cccnc1SCc1cc(=O)n2ccccc2n1)c1ccccn1 (configuration not stated)	-2.3%	50.1µM*	-1.8	-6.2%	-6.5%	13.4%
O=C(NCc1ccc(F)cc1)C1CCN(S(=O)(=O)c2ccc3c(c2)CCCN3C(=O)C2CCC2)CC1	5.1%	-3.8%[59 µM]	.	.	.	.
CC(C)OC(=O)CSc1nc(N)c(C#N)c(-c2ccco2)c1C#N	-2.7%	?	-6.6	?	?	56.2µM*
O=C(COc1ccccc1F)N1N=C(c2cccs2)CC1c1ccco1 (configuration not stated)	-17.7%	50.1µM*	-0.4	-18.1%	-7.0%	.
Cc1cc(C)c2c(N)c(C(=O)NC3CCCC3)sc2n1	5.8%	35.5µM*	-1.2	-25.8%	0.1%	11.2%
CCOC(=O)C1(CCOc2ccccc2)CCN(Cc2ccc(OC)c(O)c2)CC1	29.7%	.	0.5	6.3%	1.2%	17.5%
CCO/C=C1/C(=O)N(C)C(=O)c2cc(OC)ccc21	-0.9%	3.55µM*	-5.1	?	0.5%	5.1%
O=C(NCSc1ccnc(SCNC(=O)c2ccccc2)n1)c1ccccc1	-6.5%	3.98µM*	-0.4	-10.1%	0.8%	-19.2%
Cc1ccc(NC(=S)Nc2cccc3cnccc23)cc1	?	35.5µM*	-3.7	26.7µM*	3.7%	44.7µM*
Cc1cc(NS(=O)(=O)c2ccc(NC(=O)COc3ccc(Br)cc3)cc2)nc(C)n1	?	.	0.6	2.67µM*	6.1%	3.9%
CC(C)(C)C1CCC(=NNC(=S)NCc2ccccc2)CC1 (configuration not stated)	-2.4%	8.91µM*	0.0	-0.4%	0.2%	-3.7%

Source: PubChem (National Center for Advancing Translational Sciences (NCATS))
